Most compounds without a hit are left out; they make up all but 1.5% or so of the library.
GLD-1 RNA inh – GLD-1/TGE RNA complex disruptors, primary screen, biochemical, fluorescence polarization | Female germline-specific tumor suppressor gld-1 (Caenorhabditis elegans), Q17339 | purified GLD-1 + fluorescein TGE RNA | inhibition, % at 5.96 µM | 320,000 compounds, 0.44% hits;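 active = percent inhibition above a per-plate cutoff, the plate mean of test compounds plus 3 SD, cut at about 30% in these data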;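 also: 0% = DMSO wells with GLD-1 and probe and 100% = wells lacking GLD-1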
E coli Lon inh – inhibitors of E. coli Lon protease, primary screen, biochemical, fluorescence polarization | purified E. coli Lon protease | inhibition, % at 7.94 µM | 360,000 compounds, 0.42% hits | P0A9M0; in the data active = inhibition above about 13%, passing the limit was not always enough;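 also: 0% = enzyme with probe and DMSO and 100% = no enzyme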
MCL1-BIM inh – inhibitors of MCL1 binding to BIM-BH3, primary screen, biochemical, fluorescence polarization; Induced myeloid leukemia cell differentiation protein Mcl-1 (Homo sapiens), Q07820; GST-MCL1 / FITC-Bim-BH3 fluorescence polarization; inhibition, % at 10.9 µM; 320,000 compounds, 0.68% hits; AID 2057, 2009;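 active = inhibition above the mean inhibition of all tested compounds plus 3 SD, set per campaign, cut at about 40% in these data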;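 also: 0% = DMSO wells and 100% = unlabeled Bim-BH3 peptide control; higher means more loss of mP so more displacement of Bim peptide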
Target sequence (Q07820 whole entry, looked up): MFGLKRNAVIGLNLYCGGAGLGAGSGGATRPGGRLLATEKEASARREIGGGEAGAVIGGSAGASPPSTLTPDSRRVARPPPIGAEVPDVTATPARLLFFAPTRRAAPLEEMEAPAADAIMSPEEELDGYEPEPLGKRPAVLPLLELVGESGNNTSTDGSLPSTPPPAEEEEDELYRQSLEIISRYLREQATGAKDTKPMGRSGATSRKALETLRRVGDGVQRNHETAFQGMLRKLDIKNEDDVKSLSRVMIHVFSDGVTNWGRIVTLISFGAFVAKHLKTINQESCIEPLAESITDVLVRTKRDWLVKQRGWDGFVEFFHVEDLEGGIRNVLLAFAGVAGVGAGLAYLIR
BCLXL inh – inhibitors of human Bcl-xL, primary screen, biochemical, fluorescence polarization, HTS; GST-Bcl-xL / FITC-Bim BH3 peptide fluorescence polarization; inhibition, % at 10.9 µM; 320,000 compounds, 0.7% hits; AID 2129, 2009;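 active = inhibition above the mean of all tested compounds plus 3 SD, cutoff set per campaign, cut at about 30% in these data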;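 also: 0% = DMSO wells and 100% = unlabeled Bim-BH3 peptide competitor; inhibitors lower millipolarization by displacing the labeled peptide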
MEX-5 binding – MEX-5 zinc finger RNA-binding disruptors – biochemical, C. elegans, fluorescence polarization, MLPCN library, primary screen | MEX-5/FITC-TCR2 RNA binding; hits give low values | Zinc finger protein mex-5 (Caenorhabditis elegans), Q9XUB2 | activity score (negative = inhibition of binding), % at 10 µM | 300,000 compounds, 0.38% hits;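 active = inhibition past about -25% in most replicates, and total fluorescence under double the plate's negative control median, limit read from the data; inconclusive = replicates evenly split on the limit, or fluorescence at least double controls; inactive = too little inhibition in most replicates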;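 also: 0% = DMSO and -100% = 5 µM competing unlabeled TCR2 RNA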
EBV gp42 inh – Epstein-Barr virus gp42 inhibitors, primary screen, biochemical, uHTS, fluorescence polarization; AID 1085, 2008; 220,000 compounds, 0.42% hits; inhibition, % (tested at 21.74 µM); Fluorescence polarization binding assay, mP read-out; Glycoprotein 42 (Epstein-Barr virus (strain AG876)), Q1HVG2; in the data active = inhibition above about 50%
Target sequence (Q1HVG2 whole entry, looked up): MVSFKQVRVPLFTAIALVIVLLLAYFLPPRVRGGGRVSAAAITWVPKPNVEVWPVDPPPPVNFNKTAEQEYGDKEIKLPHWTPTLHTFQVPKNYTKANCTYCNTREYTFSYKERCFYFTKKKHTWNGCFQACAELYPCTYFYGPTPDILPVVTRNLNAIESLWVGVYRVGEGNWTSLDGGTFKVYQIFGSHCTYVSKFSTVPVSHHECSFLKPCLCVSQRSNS
eLon confirm – E. coli Lon protease inhibitor retest, confirmation, biochemical, fluorescence polarization; purified E. coli Lon; shares compounds with E coli Lon inh; inhibition, % at 7.94 µM; 1,400 compounds, 31% hits; in the data active = inhibition above about 16%;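 also: 0% = enzyme with probe and DMSO and 100% = no enzyme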
* = called active by the depositor; i = inactive; ? = inconclusive; · = not tested or not shown; + = active, no number.

SMILES | GLD-1 RNA inh | E coli Lon inh | MCL1-BIM inh | BCLXL inh | MEX-5 binding | EBV gp42 inh | eLon confirm
COc1cc(OC)c(-c2c3cc(O)c(=O)cc-3oc3cc(O)c(O)cc23)cc1OC | -87.8 | 19.9* | -43.8 | 11.0 | · | -128.0 | -54.4
Cc1ccc(-n2cc(CNCCN3CCOC3=O)c(-c3cccc(C)c3)n2)cc1 | -0.6 | 16.0* | -1.6 | 0.8 | -1.5 | -7.0 | -7.2
COc1cccc(C(=O)NN2CC(O)=C(c3nc(C)cs3)C2=N)c1 | 6.2 | 4.3 | -3.0 | -3.1 | 1.8 | -12.7 | ·
O=C(COc1cccc(C(F)(F)F)c1)NCC(c1ccco1)N1CCCCC1 (stereo unspecified) | 2.3 | -5.5 | -1.2 | 6.8 | 2.3 | · | ·
CCc1c(C(C)S(=O)(=O)c2ccc(C)cc2)[nH]c(=O)n1-c1ccc(C)cc1 (stereo unspecified) | 9.2 | 62.9* | 17.2 | 9.2 | 1.9 | -14.6 | 8.4
Oc1ccc(N2Cc3ccccc3C2)cc1 | 6.5 | 37.3* | -1.6 | 9.8 | -1.8 | · | -11.2
COc1ccc(C(=O)NC(C)CCc2ccccc2)cc1[N+](=O)[O-] (stereo unspecified) | -2.0 | 3.5 | 7.5 | 0.1 | 0.5 | · | ·
COc1ccc(C(=O)OCC(=O)Nc2ccc(F)c(F)c2)cc1OC | -1.0 | 14.0* | 2.2 | 10.1 | 1.4 | -9.2 | -3.6
CC(C)N(C(=O)CSc1ccc(S(=O)(=O)N2CCCCC2)cn1)C(C)C | -2.6 | 5.9 | 8.5 | 6.3 | · | · | ·
O=C(c1cc2ccccc2o1)N1CCN(S(=O)(=O)c2ccccc2)CC1 | · | 18.6* | · | · | · | · | -7.2
FC(F)(F)c1nc2nc(Cl)c(Cl)nc2n1CCCN1CCOCC1 | · | 31.1* | · | · | · | · | 9.4
O=C(CCc1nc2ccccc2[nH]1)Nc1ccccc1F | 0.2 | 13.9* | 3.9 | -0.1 | 3.2 | -13.7 | 0.5
CC(=O)OCCn1c2nc(=O)[nH]c(=O)c-2nc2cc(C)c(C)cc21 | · | + | · | · | ? | -56.3 | +
CCOc1ccc(CN2CCNC(=O)C2CC(=O)NCCN2CCOC2=O)cc1 (stereo unspecified) | 5.8 | 8.8 | 2.7 | 9.1 | -9.1 | · | ·
Cc1nnc(NC(=O)c2ccc3c(c2)NC(=O)CS3)s1 | -3.7 | 25.5* | -3.5 | -5.8 | · | · | -5.7
CCOC(=O)C1=C(C)NC(=S)N(C(C)=O)C1c1ccccc1 (stereo unspecified) | -3.0 | 17.2* | 5.4 | 2.6 | -0.8 | -12.7 | 0.8
COC(=O)c1ccsc1NC(=O)CSc1nnnn1-c1ccccc1SC | 3.9 | 20.1* | 4.4 | 2.1 | 0.6 | -14.3 | 1.4
O=C(Cc1cccs1)NCCn1ccc2ccccc21 | -5.9 | 18.7* | 2.2 | -4.7 | 2.6 | -3.8 | -4.6
CCCCOC(=O)CSc1nc(N)c(C#N)c(-c2ccc(OCC)cc2)c1C#N | 1.2 | -3.1 | 2.2 | 0.4 | -2.8 | -3.0 | ·
CC(=O)Nc1ccc(-c2ccnc3c2CC(C)(C(=O)NCC2CC2)O3)cc1 (stereo unspecified) | · | -4.7 | · | · | · | · | ·
COc1cc2c(cc1OC)CN(CC(=O)Nc1cccc([N+](=O)[O-])c1)CC2 | -2.5 | 2.3 | -2.8 | 8.0 | -1.6 | · | ·
O=[N+]([O-])c1cnc(N2CCCCC2)c([N+](=O)[O-])c1 | 28.0 | 54.7* | 19.2 | 21.4 | 5.4 | -6.9 | -11.4
O=C(N/N=C/C1C(c2ccccc2)C1(Cl)Cl)c1cccc(Cl)c1 (stereo unspecified) | 8.2 | 22.3* | 3.2 | 2.9 | 0.0 | 3.4 | -1.9
CCOC(=O)/C=c1\s/c(=C\c2ccc(C)cc2)c(=O)n1CC(=O)NCc1ccco1 | 3.1 | 24.0* | -2.1 | 8.8 | -2.6 | -30.4 | -1.6
CCNC(=S)N=Nc1c(O)[nH]c2ccc(C(C)C)cc12 | 12.9 | 22.7* | 13.0 | 6.2 | -2.6 | 4.6 | 20.5*
SMILES | GLD-1 RNA inh | E coli Lon inh | MCL1-BIM inh | BCLXL inh | MEX-5 binding | EBV gp42 inh | eLon confirm
O=C1NC2c3c(I)sc(I)c3C(=O)C2O1 (stereo unspecified) | · | 105.2* | · | · | · | · | 16.6*
Cc1ncc([N+](=O)[O-])n1CC(=O)Nc1cccc(C(F)(F)F)c1 | 1.1 | 29.3* | 5.3 | 9.7 | 3.9 | · | -91.4
CCOC(=O)c1c2c(c(=S)n(-c3ccccc3)c1N)CCC2 | 11.2 | 24.4* | 6.0 | 7.3 | -0.3 | 1.2 | -3.7
Oc1ccc(C[C@H]2CNC(=S)N2C[C@H]2CCCN2C[C@H](Cc2ccccc2)N2C[C@H](Cc3ccc(O)cc3)N(CC3CCCCCC3)C2=S)cc1 | · | -3.1 | · | · | · | · | ·
COC(=O)c1c(C)[nH]c(C=O)c1-c1ccccc1 | -9.4 | -10.3 | 2.4 | 3.6 | · | 2.8 | ·
NNC(=O)CNC(=O)c1ccccc1F | 5.0 | 53.2* | 2.8 | 2.0 | -2.1 | 0.2 | -4.1
CCOC(=O)N1CCN(C(=O)c2ccc3c(SCC(=O)O)c4c(nc3c2)CCCC4)CC1 | 16.4 | -9.2 | 20.4 | 24.8 | 0.1 | -11.9 | ·
O=C(CNC(=O)c1nn(Cc2ccccc2)c(=O)c2ccccc12)Nc1ccc(F)c(F)c1F | 1.4 | -3.5 | · | · | · | · | ·
O=C(O)c1cc(N2N=C(C(F)(F)F)/C(=C/C=C/c3ccco3)C2=O)ccc1Cl | · | 27.5* | · | · | · | -10.8 | -12.1
CCOC(=O)c1cnc2cc(C)ccn2c1=O | 5.1 | -4.9 | 0.0 | 3.4 | 5.5 | -7.1 | ·
CCN(CC)c1ccc(S(=O)(=O)N2CCOCC2)cc1NC(=O)CSC(=S)N1CCCC1 | -3.4 | -6.7 | 5.8 | 8.7 | 2.7 | · | ·
CCN(C(=O)c1c(C)cc(=O)oc1C)c1ccc2c(c1)OCO2 | 5.2 | -5.8 | -2.2 | 0.6 | -1.2 | -1.9 | ·
Clc1ccc(-c2nc3ccc(Cl)cn3c2Cc2ccsc2)cc1 | · | 25.3* | · | · | · | · | 2.6
O=C(c1ccccc1NS(=O)(=O)c1ccc(F)cc1F)N1CCCCC1 | 0.5 | 0.8 | · | · | · | · | ·
COc1ccc(NS(=O)(=O)c2cccc(C(=O)NCc3ccccc3CN3CCOCC3)c2)cc1 | · | 8.7 | · | · | · | · | ·
CCOC(=O)Cn1nc(-c2ccc(F)cc2)cc(Cc2ccccc2)c1=O | 5.3 | 0.7 | -7.9 | -1.8 | 0.7 | · | ·
O=S(=O)(c1ccc2c(c1)OCCO2)N1CCC(n2cnc3cc(F)ccc32)CC1 | -4.8 | 16.6* | 6.8 | 3.1 | 1.6 | -18.0 | -37.8
O=C(CN1C(=O)C(=O)N(C2CCCC2)C1=O)Nc1ccc([N+](=O)[O-])cc1 | · | 4.8 | · | · | · | · | ·
COC(=O)c1ccc(NC(C)C(=O)OC)c([N+](=O)[O-])c1 (stereo unspecified) | 4.0 | -10.0 | 3.1 | 1.4 | 0.0 | -15.9 | ·
O=C(c1ccc(Cl)cc1)N1CCC2CC1c1cc(-c3ccccc3)ccc12 (stereo unspecified) | · | 15.8* | · | · | · | · | 3.7

From PubChem BioAssay
